Source: PubChem
Rows were chosen to be rich in hits. Some 2.7% of all compounds tested hit in one or more screens of this group.
PREPL inh: inhibits the human prolyl oligopeptidase-like enzyme | recombinant PREPL, fluorescence polarization activity-based probe | inhibition, % at 5.96 µM | 0.68% of 320,000 active | Q4J6C6 | AID 2751;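 note: 0% = enzyme with DMSO and 100% = wells lacking enzyme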
ANO1 block: inhibitors of mouse TMEM16A calcium-activated chloride channel. normalized B-score (activity score, 25-100; higher = stronger inhibition) at 10 µM. AID 588511. 1.2% of 310,000 active. Q8BHY3. HEK293 TMEM16A/YFP iodide influx fluorescence, ionomycin;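 active = ratio plate-corrected score three or more library SD toward inhibition, starting fluorescence score within five deviations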;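 note: score derived from kinetic fluorescence span divided by baseline fluorescence per well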
ANO1 activ: activates or potentiates the mouse TMEM16A chloride channel; Q8BHY3; HEK293 TMEM16A/YFP-H148Q/I152L, iodide quench fluorescence; hits give low values; B-score at 10 µM; 0.3% of 340,000 active;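 active = fluorescence-ratio B-score plate-corrected deviation score at least 3 library SD below zero, with starting fluorescence score within 5 deviations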;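 note: channel opened by trigger with iodide after compound preincubation; score built on the fluorescence ratio of max minus min over baseline; more negative score means more quench and so TMEM16A activation or potentiation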
PP1 counter: blocks human PP1-alpha phosphatase, a PP5 counter-screen | inhibition, % at 6.7 µM | 0.9% of 320,000 active | AID 2235 | P62136 | purified PP1alpha, OMFP fluorescence;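 active = inhibition above the mean inhibition of all tested compounds plus 3 SD, computed separately for each screening campaign, cut at about 15% in these data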
DNA FID counter: counter-screen for HCV NS3 helicase inhibitors: DNA intercalator displacement; DNA fluorescent intercalator displacement, fluorescence; inhibition, % at 7.9 µM; 0.17% of 290,000 active; in the data active = inhibition above about 37%;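 note: 0% = vehicle and 100% = reference compound; higher means more ethidium bromide displaced from hairpin DNA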
PP5 inh: blocks human protein phosphatase 5 activity | purified PP5c, OMFP substrate fluorescence | inhibition, % at 6.7 µM | 0.18% of 320,000 active;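 active = inhibition above the campaign's mean inhibition across all tested compounds plus 3 SD, cut at about 9.5% in these data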;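 note: 0% = DMSO only and 100% = 100 µM cantharidin control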
PREPL confirm: confirmation of human PREPL enzyme inhibitors. AID 2803. 67% of 2,000 active. shares compounds with PREPL inh. inhibition, % at 5.96 µM. recombinant PREPL, fluorescence polarization activity probe;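 note: 0% = protein with DMSO and 100% = wells lacking protein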
The depositor's hits bear a star; i = inactive; . = not tested or not shown. Cut-off read from the data, not from the text of the source, unless noted: active = inhibition above about 43%; inactive = the rest.

SMILES	PREPL inh	ANO1 block	ANO1 activ	PP1 counter	DNA FID counter	PP5 inh	PREPL confirm
Cc1cccc(C(=O)Nc2ccccc2C(=O)NCc2ccco2)c1	-8	i	i	2	-16	1	.
COc1ccccc1Nc1cc2cc(Br)ccc2c(=O)[nH]1	23	i	i	5	.	6	.
Cc1c(CCC(=O)NCCCn2ccnc2)c(=O)oc2c(C)c3oc4c(c3cc12)CCCC4	49*	i	i	5	-2	3	38
COc1cccc(-c2ncc3ccccn23)c1	1	i	i	6	4	4	.
C#CCN(Cc1ccco1)C(=O)c1ccc(OC2CCN(Cc3ccccn3)CC2)cc1	4	i	i	1	-1	0	.
CCc1nnc(NC(=S)Nc2ccccc2)s1	4	i	i	2	-5	0	.
CCOC(=O)c1c(C)[nH]c(C(=O)CSc2ccc(Cl)cc2)c1C	5	i	i	-1	-2	2	.
Nc1nn(-c2ccccc2)c(N)c1N=Nc1ccccc1	51*	i	i	-1	0	-5	55*
CC(=O)Nc1ccc(NC(=O)CSc2nnc(N)n2-c2ccccc2)cc1	.	.	i	.	.	.	.
Cc1ccc(C(C(=O)NC2CCCC2)N(Cc2ccc3c(c2)OCO3)C(=O)c2snc(C(N)=O)c2N)cc1 (stereo not drawn)	-2	i	i	2	-21	2	.
C#CCOCCOCCOCCNc1nc(N2CCN(C(=O)[C@H](Cc3ccc(O)cc3)n3cc([C@@H](N)CC(C)C)nn3)CC2)nc(N2CCN(C(=O)[C@H](Cc3cc4ccccc4[nH]3)n3cc([C@@H](N)CC(C)C)nn3)CC2)n1	53*	i	.	11	37*	1	50*
C=C1N(C)c2cc([N+](=O)[O-])c(N)cc2C1(C)C	85*	i	i	1	10	0	44*
COc1ccc(-n2c3c(c(=O)[nH]c2=O)C(NS(=O)(=O)c2ccc(Cl)cc2)(C(F)(F)F)C(=O)N3)cc1 (stereo not drawn)	15	i	i	-6	1	-4	.
CCOc1ccc(CCNC(=O)COC(=O)c2ccc(C)c([N+](=O)[O-])c2)cc1OCC	0	i	i	-3	-26	2	.
Cc1cccc(NC(=O)CSc2ccc3nnc(-c4cccnc4)n3n2)c1	-30	i	i	-4	-7	2	.
COc1ccc(NC(=O)CSc2nc3ccccc3c(=O)n2CCCO)cn1	1	.	i	-5	.	2	.
CN1CCN(C(=O)C2=C[C@@H](c3ccccc3)C[C@@H](OCc3ccc(CO)cc3)O2)CC1	46*	i	i	0	6	3	49*
COc1cc(/C=C/[N+](=O)[O-])ccc1OC(=O)/C=C/c1ccc(F)cc1	47*	i	i	4	-5	1	46*
CCOc1ccc(/C(O)=C2/C(=O)C(=O)N(c3ccccn3)C2c2ccc(Cl)cc2)c(C)c1 (stereo not drawn)	.	i	i	.	-43	.	.
N=NC(=O)c1ccccc1Nc1c(O)[nH]c2ccccc12	.	.	i	.	.	.	.
CC1CCN(CC(=O)Nc2ccc(S(=O)(=O)N3CCC(C)CC3)cc2)CC1	3	i	i	-1	25	3	.
CCCCNc1c(-c2ccc(SC(C)CC)cc2)nc2cnccn12 (stereo not drawn)	59*	.	i	.	.	.	55*
COc1ccccc1NC(=O)COC(=O)Cn1cnc2c1c(=O)n(C)c(=O)n2C	20	.	i	.	.	.	.
CCN(C(=O)CN1CCN(S(=O)(=O)c2cc(Cl)ccc2Cl)CC1)c1c(N)n(Cc2ccccc2)c(=O)[nH]c1=O	64*	i	i	0	-5	1	61*
CN1CCN(c2cc(N3CCN(C(=O)c4ccco4)CC3)c3c4c(onc24)-c2ccccc2C3=O)CC1	35	i	i	-1	-3	-2	.
O=C(Nc1ccc(Cl)c(Cl)c1)C1C2C=CC3(O2)C1C(=O)N(CCN1CCCCC1)C3C(=O)NC1CCCCC1 (stereo not drawn)	50*	i	i	-1	13	0	52*
COc1cc(CN2CCCC(N3CCN(c4ccccc4C)CC3)C2)ccc1O (stereo not drawn)	17	i	i	4	9	5	.
Cc1ccnc2nc(C(=O)OCC(=O)c3ccc(NC(=O)CC(C)C)cc3)nn12	2	.	i	.	.	.	.
